Records with an inconclusive call do not appear. Activity calls are given as the source filed them. Calls follow the shape of the dose curve; as a rule, active = well fitted inhibition curve with a large enough effect; inconclusive = small, poorly fitted or top-dose-only effect; inactive = flat fitted curve, though single readings scatter.
What was measured:
Experiment in all cases: qHTS profiling for inhibitors of Plasmodium falciparum proliferation (AID 504749); also: nearly all actives have a fitted effect of over 60% in size
Details in all cases: P. falciparum in erythrocytes, SYBR Green DNA, 72 h; series mostly up to 28.7 µM
PC15 = system: PC15
Outline: (§1)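 Each compound contacts P. falciparum-infected red blood cells for 72 h at 37 C; lysis buffer (Tris, EDTA, saponin, Triton X, SYBR Green I) is added and fluorescence measured next morning; values normalized to controls.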

PC26 = system: PC26
Outline: as §1

PC49 = system: PC49
Outline: as §1

SC27B = system: SC27B
Outline: as §1

TAB109 = system: TAB109
Outline: as §1

TAB113 = system: TAB113
Outline: as §1

TAB165 = system: TAB165
Outline: as §1

W2 = system: W2
Outline: as §1

Measured: Potency

NCCN
inactive: PC15 | PC26 | PC49 | SC27B | TAB109 | TAB113 | TAB165 | W2

O=C(O)c1ccc(OCCn2ccnc2)cc1
inactive: PC15 | PC26 | PC49 | SC27B | TAB109 | TAB113 | TAB165 | W2

C=CC(C)(O)CC/C=C(\C)CCC=C(C)C (stereo unspecified)
inactive: PC15 | PC26 | PC49 | SC27B | TAB109 | TAB113 | TAB165

C[C@]12CCC(=O)C[C@@H]1CC[C@@H]1[C@@H]2CC[C@]2(C)C=CC[C@@H]12
inactive: PC15 | PC26 | PC49 | SC27B | TAB109 | TAB113 | TAB165

CC(C)O
inactive: PC15 | PC26 | PC49 | SC27B | TAB109 | TAB113 | TAB165 | W2

CC(C)CCC[C@@H](C)[C@H]1CC[C@H]2[C@@H]3CC[C@@H]4C[C@H](O)CC[C@]4(C)[C@H]3CC[C@]12C
inactive: PC15 | PC26 | PC49 | SC27B | TAB109 | TAB113 | TAB165 | W2

O[C@@H]([C@H](O)[C@H](O)CBr)[C@H](O)CBr
inactive: PC15 | PC26 | PC49 | SC27B | TAB109 | TAB113 | TAB165 | W2

OC/C=C/c1ccccc1
inactive: PC15 | PC26 | PC49 | SC27B | TAB109 | TAB113 | TAB165

S=C=Nc1ccc(N=C=S)cc1
inactive: PC15 | PC26 | PC49 | SC27B | TAB109 | TAB113 | TAB165

CC(C)(CO)[C@@H](O)C(=O)NCCC(=O)NCCSSCCNC(=O)CCNC(=O)[C@H](O)C(C)(C)CO
inactive: PC15 | PC26 | PC49 | SC27B | TAB109 | TAB113 | TAB165 | W2

COC(=O)[C@@H](N)CS
inactive: PC15 | PC26 | PC49 | SC27B | TAB109 | TAB113 | TAB165

CC(C)c1nc(N(C)S(C)(=O)=O)nc(-c2ccc(F)cc2)c1/C=C/C(O)CC(O)CC(=O)O (stereo unspecified)
inactive: PC15 | PC26 | PC49 | SC27B | TAB109 | TAB113 | TAB165 | W2

O=P(O)(O)O
inactive: PC15 | PC26 | PC49 | SC27B | TAB109 | TAB113 | TAB165 | W2

Cc1ncc(C[n+]2csc(CCOP(=O)(O)OP(=O)(O)O)c2C)c(N)n1
inactive: PC15 | PC26 | PC49 | SC27B | TAB109 | TAB113 | TAB165 | W2

CN(Cc1ccccc1)Cc1ccccc1
inactive: PC15 | PC26 | PC49 | SC27B | TAB109 | TAB113 | TAB165

O=C1c2ccccc2C(=O)C1c1ccc(F)cc1
inactive: PC15 | PC26 | PC49 | SC27B | TAB109 | TAB113 | TAB165

CN(CCO)CC(O)Cn1cnc2c1c(=O)n(C)c(=O)n2C (stereo unspecified) (tested in a mixture with another compound)
inactive: PC15 | PC26 | PC49 | SC27B | TAB109 | TAB113 | TAB165 | W2

Cc1ncc(C[n+]2csc(CCOP(=O)(O)O)c2C)c(N)n1
inactive: PC15 | PC26 | PC49 | SC27B | TAB109 | TAB113 | TAB165 | W2

CN(C)C=Nc1c(I)cc(I)c(CCC(=O)O)c1I
inactive: PC15 | PC26 | PC49 | SC27B | TAB109 | TAB113 | TAB165 | W2

O=C(NNCS(=O)(=O)O)c1ccncc1
inactive: PC15 | PC26 | PC49 | SC27B | TAB109 | TAB113 | TAB165 | W2

CCCCC(CC)CCC(CC(C)C)OS(=O)(=O)O (stereo unspecified)
inactive: PC15 | PC26 | PC49 | SC27B | TAB109 | TAB113 | TAB165 | W2

COc1ccc(C(=O)CCC(=O)O)c2ccccc12
inactive: PC15 | PC26 | PC49 | SC27B | TAB109 | TAB113 | TAB165 | W2

Cc1ccc(S(=O)(=O)NCl)cc1
inactive: PC15 | PC26 | PC49 | SC27B | TAB109 | TAB113 | TAB165 | W2

C=CCN1CCCC1CNC(=O)c1cc(S(N)(=O)=O)cc(OC)c1OC (stereo unspecified)
inactive: PC15 | PC26 | PC49 | SC27B | TAB109 | TAB113 | TAB165 | W2

CCOc1ccc(NC(=S)Nc2ccc(OCC)cc2)cc1
inactive: PC15 | PC26 | PC49 | SC27B | TAB109 | TAB113 | TAB165 | W2

C(=C\c1ccncc1)/c1ccccc1
inactive: PC15 | PC26 | PC49 | SC27B | TAB109 | TAB113 | TAB165 | W2

From PubChem BioAssay (NCATS)
